Legend:
Settings in all cases: concentration: 1 μM, replicates: in singlicate; n = 1
[1] = tested on: AURKC
[2] = tested on: AXL
[3] = tested on: T1, BIKE
T1 construct: gene BMP2K

[4] = tested on: BLK
[5] = tested on: BMPR1A
[6] = tested on: BMPR1B
[7] = tested on: BMPR2
[8] = tested on: BMX
[9] = tested on: BRAF
[10] = tested on: T2, BRK
T2 construct: gene PTK6

[11] = tested on: BRSK1
[12] = tested on: BRSK2
[13] = tested on: BTK
[14] = tested on: BUB1
[15] = tested on: CAMK1B
[16] = tested on: CAMK1D
[17] = tested on: CAMK1G
[18] = tested on: CAMK1
[19] = tested on: CAMK2A
[20] = tested on: CAMK2B
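Also: KINOMEscan kinase panel screen.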

Row | Structure (SMILES) | %Inh [1] | %Inh [2] | %Inh [3] | %Inh [4] | %Inh [5] | %Inh [6] | %Inh [7] | %Inh [8] | %Inh [9] | %Inh [10] | %Inh [11] | %Inh [12] | %Inh [13] | %Inh [14] | %Inh [15] | %Inh [16] | %Inh [17] | %Inh [18] | %Inh [19] | %Inh [20]
1 | Nc1nc(-c2ccccn2)c(-c2ccnc3ccccc23)s1 [GW548057] | 25% | 8% | 33% | 9% | 0% | 35% | 32% | 9% | 0% | 1% | 0% | 0% | 8% | 39% | 33% | 8% | 0% | 4% | 1% | 0%
2 | Fc1ccc(-c2ncn(CCCNCc3ccccc3)c2-c2ccncc2)cc1 | 0% | 18% | 0% | 7% | 13% | 24% | 16% | 7% | 16% | 3% | 0% | 0% | 0% | 12% | 0% | 4% | 0% | 2% | 21% | 6%
3 | CSc1ccc(NC2=C(c3ccccc3Cl)C(=O)NC2=O)cc1 [SB-342411] | 13% | 3% | 19% | 0% | 0% | 0% | 5% | 34% | 21% | 14% | 0% | 12% | 0% | 0% | 0% | 22% | 19% | 3% | 18% | 13%
4 | Clc1cccc(-c2nc(Nc3ccncc3)c3ccccc3n2)c1 [GW873004] | 10% | 0% | 10% | 19% | 21% | 4% | 10% | 43% | 0% | 24% | 1% | 23% | 0% | 31% | 0% | 0% | 0% | 0% | 1% | 4%
5 | Clc1ccc(-c2cc(-c3c[nH]nc3-c3ccccn3)ccn2)cc1 [GW681251] | 17% | 0% | 23% | 35% | 0% | 0% | 0% | 10% | 0% | 0% | 0% | 0% | 0% | 31% | 0% | 2% | 0% | 0% | 0% | 0%
6 | NC(=O)c1sc(-n2cnc3ccccc32)cc1OCc1ccccc1F [GSK1024306] | 38% | 0% | 60% | 0% | 0% | 0% | 27% | 6% | 0% | 14% | 5% | 0% | 0% | 20% | 31% | 0% | 0% | 0% | 0% | 0%
7 | COc1ccc(-c2oc3ncnc(N)c3c2-c2ccc(OC)cc2)cc1 [SB-589132] | 0% | 13% | 0% | 66% | 0% | 0% | 30% | 0% | 38% | 15% | 12% | 0% | 54% | 64% | 13% | 7% | 0% | 19% | 0% | 0%
8 | CNc1nccc(-c2c(-c3ccc(F)cc3)ncn2C2CCN(C)CC2)n1 [SB-222903] | 0% | 0% | 0% | 36% | 0% | 0% | 11% | 0% | 0% | 0% | 0% | 0% | 0% | 75% | 0% | 0% | 0% | 0% | 0% | 0%
9 | N#Cc1ccc(Oc2ccc(Nc3ncnc4cc[nH]c34)cc2Cl)cc1 | 11% | 22% | 1% | 28% | 18% | 8% | 25% | 13% | 0% | 11% | 3% | 0% | 0% | 12% | 0% | 33% | 17% | 24% | 21% | 22%
10 | Nc1n[nH]c2nnc(-c3ccccc3)cc12 [SB-517389] | 0% | 0% | 0% | 0% | 4% | 0% | 0% | 0% | 0% | 20% | 0% | 0% | 0% | 0% | 38% | 28% | 0% | 15% | 0% | 0%
11 | OCCOCCn1ccc2ncnc(Nc3ccc(Oc4cccc(Cl)c4)c(Cl)c3)c21 | 0% | 0% | 0% | 3% | 1% | 0% | 0% | 13% | 0% | 0% | 0% | 33% | 0% | 0% | 0% | 0% | 0% | 0% | 0% | 0%
12 | Clc1cc(Nc2ncnc3cc[nH]c23)ccc1OCc1ccccn1 | 0% | 19% | 0% | 0% | 25% | 8% | 17% | 20% | 0% | 4% | 0% | 1% | 0% | 0% | 4% | 33% | 27% | 35% | 0% | 0%
13 | COC(=O)c1c(-c2ccccc2)c2cc(Cl)ccc2c(=O)n1Cc1ccc(S(C)(=O)=O)cc1 | 0% | 0% | 0% | 0% | 0% | 5% | 0% | 17% | 65% | 7% | 0% | 0% | 25% | 0% | 0% | 0% | 9% | 2% | 0% | 0%
14 | Fc1ccc(Nc2nccc(-c3c(-c4ccc(Cl)cc4)nn4ncccc34)n2)cc1F [GW829058] | 0% | 1% | 0% | 0% | 18% | 18% | 32% | 5% | 37% | 6% | 0% | 4% | 75% | 35% | 13% | 32% | 0% | 22% | 16% | 18%
15 | CNc1nccc(-c2c(-c3ccc(F)cc3)ncn2CCCN2CCOCC2)n1 [SB-222516] | 21% | 14% | 0% | 17% | 13% | 0% | 30% | 3% | 6% | 0% | 0% | 3% | 0% | 0% | 0% | 0% | 0% | 0% | 8% | 16%
16 | CCCc1ccc(S(=O)(=O)NC2CCN(c3ccnc(Nc4ccc(OC)cc4)n3)C2)cc1 (stereo not drawn) [GSK1379737] | 0% | 0% | 0% | 30% | 0% | 0% | 8% | 0% | 0% | 6% | 0% | 0% | 0% | 47% | 0% | 11% | 0% | 5% | 0% | 0%
17 | Cc1ccc(C)c(NC(=O)NCCNc2ccnc(Nc3ccc(F)cc3)n2)c1 [GSK1379878] | 15% | 0% | 20% | 33% | 0% | 0% | 0% | 0% | 0% | 1% | 0% | 0% | 0% | 14% | 28% | 2% | 62% | 5% | 0% | 0%
18 | CN1c2ccc(-c3ccc(C(=O)NCCO)cc3)cc2-c2[nH]ncc2S1(=O)=O | 9% | 17% | 10% | 26% | 19% | 16% | 0% | 13% | 19% | 0% | 0% | 15% | 6% | 0% | 23% | 45% | 0% | 49% | 67% | 66%
19 | CC(C)(C)c1ccc(-n2cnc3c(N)ncnc32)cc1 [SKF-97263] | 16% | 15% | 19% | 6% | 0% | 5% | 6% | 16% | 0% | 6% | 18% | 0% | 0% | 18% | 12% | 9% | 0% | 10% | 0% | 0%
20 | Cn1ccc2ncnc(Nc3ccc(Oc4cccc(Cl)c4)c(Cl)c3)c21 | 0% | 0% | 0% | 14% | 22% | 0% | 29% | 13% | 0% | 17% | 13% | 0% | 0% | 12% | 0% | 11% | 5% | 22% | 9% | 0%
21 | COc1cc2ncnc(Nc3ccc(OCc4ccccc4Br)c(Cl)c3)c2cc1OC.Cl [GI261590] | 42% | 19% | 5% | 49% | 0% | 0% | 15% | 4% | 7% | 66% | 0% | 37% | 0% | 66% | 21% | 0% | 0% | 12% | 0% | 0%

From publication PMC5540273 (PLoS ONE, 2017)
